Many of the other results were omitted from the sample, so hits are more common in it than they were.
Shiga toxin inh: Shiga toxin inhibition; inhibition, % at 38.7 µM; Vero cells, Shiga toxin protein synthesis inhibition reporter; AID 2315; 290,000 tested, 9.2% active; in the data active = inhibition mostly above about 28%, no sharp cut-off; inactive = mostly below about 43%; also: 0% is about no effect
Sm TGR block: inhibitors of Schistosoma mansoni thioredoxin glutathione reductase | Q962Y6 | purified TGR, DTNB reduction, TNB absorbance 405 nm | Potency, µM (highest dose often 114 µM), inactives show top-dose activity change, negative = inhibition, hits mostly inhibitors | 360,000 tested, 3% active; also: potency is read from the fitted curve at half-maximal effect; % is scaled to controls: 0 for no effect and ±100 for the full control effect; nearly all actives have a fitted effect of over 60% in size
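First, TGR (20 nM dispensed) and NADPH were mixed with compound. Second, a 15 min room-temperature incubation followed. Third, further NADPH and then DTNB were added to start the reaction. Finally, TNB absorbance was monitored kinetically.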
Giardia FBPA inh: Giardia lamblia aldolase inhibition; A8B2U2; purified Giardia FBPA; Potency, µM (doses to about 59.6 µM), without a hit: at the highest dose activity, negative = inhibition, most hits filed as inhibitors; 290,000 tested, 0.71% active; also: potency is read from the fitted curve at half-maximal effect; % is scaled to controls: 0 for no effect and ±100 for the full control effect; nearly all actives have a fitted effect of over 55% in size
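Giardia FBPA (40 nM reagent) was preincubated 10 min at RT with compound (up to 57.5 uM final), then substrate plus GAPDH/TPI/NAD/arsenate coupling system with diaphorase/resazurin was added; resorufin fluorescence (525/598 nm) was read after 20 min.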
TbPYK inhibitor: inhibitors of Trypanosoma brucei pyruvate kinase | Potency, µM (highest dose often 76.8 µM), without a hit: at the top dose activity, negative = inhibition, most hits filed as inhibitors | AID 624173 | Q57TT1 | 410,000 tested, 0.12% active | TbPYK enzyme, Kinase-Glo Plus ATP luminescence, 45 min; also: potency is read from the fitted curve at half-maximal effect; % is scaled to controls: 0 for no effect and ±100 for the full control effect; nearly all actives have a fitted effect of over 50% in size
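Assay buffer: 50 mM TEA pH 7.2, 100 mM KCl, 10 mM MgCl2, 0.05% BSA, 0.01% Tween-20. Pyruvate kinase from T. brucei plus substrate met compound, then ADP (130 uM final). Luminescence was read post 45 min RT.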
LmPK inh: blocks Leishmania mexicana pyruvate kinase activity; 290,000 tested, 0.37% active; purified LmPK, Kinase-Glo ATP luminescence, 1 h; Q27686; Potency, µM (highest dose often 57.5 µM), without a hit: top-dose activity change, negative = inhibition, hits mostly inhibitors; also: potency is read from the fitted curve at half-maximal effect; % is scaled to controls: 0 for no effect and ±100 for the full control effect
Target sequence (Q27686 whole entry, looked up): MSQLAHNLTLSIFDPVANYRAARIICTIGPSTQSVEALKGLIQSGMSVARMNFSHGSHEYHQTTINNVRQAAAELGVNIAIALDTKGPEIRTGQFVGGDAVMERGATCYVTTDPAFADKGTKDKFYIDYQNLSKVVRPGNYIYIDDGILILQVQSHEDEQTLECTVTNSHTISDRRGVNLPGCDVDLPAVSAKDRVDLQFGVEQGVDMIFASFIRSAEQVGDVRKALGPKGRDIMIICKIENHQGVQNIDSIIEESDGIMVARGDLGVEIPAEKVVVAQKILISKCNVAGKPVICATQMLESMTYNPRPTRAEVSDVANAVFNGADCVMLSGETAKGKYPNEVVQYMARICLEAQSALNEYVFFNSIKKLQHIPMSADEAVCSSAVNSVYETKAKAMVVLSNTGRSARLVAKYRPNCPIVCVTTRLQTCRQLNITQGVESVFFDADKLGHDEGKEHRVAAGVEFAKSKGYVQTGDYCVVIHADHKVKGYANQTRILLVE
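Purified LmPK (0.1 nM) converted ADP (0.1 mM) to ATP with PEP (0.5 mM) in imidazole buffer pH 7.2 with KCl and MgCl2, 1 h at room temperature. ATP was read by Kinase-Glo luminescence; data normalized to uninhibited and no-enzyme controls.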
CHX counter: affects cycloheximide protein synthesis inhibition readout, counter-screen; AID 2314; 300,000 tested, 12% active; cell reporter, cycloheximide protein synthesis inhibition counterscreen; max response, %; in the data active = max response mostly above about 13%, no sharp cut-off; inactive = mostly below about 14%; also: read at 38.3 µM for the half of the compounds with a filed dose; 0% is about no effect
Numbers without * were called inactive; ? = inconclusive; · = not tested or not shown; + = active, no number; [ ] = another dose, or the depositor's remark. Unless noted, calls follow the shape of the dose curve; as a rule, active = well fitted curve in the direction sought with a large enough effect; inconclusive = small, poorly fitted or top-dose-only effect, or another doubt; inactive = no such curve, though single readings can be large; an effect the other way counts as inactive or inconclusive.

SMILES	Shiga toxin inh	Sm TGR block	Giardia FBPA inh	TbPYK inhibitor	LmPK inh	CHX counter
CCOC(=O)c1cnn2c(C(F)(F)F)cc(-c3ccccc3)nc12	-4	2%	4%	-4%	2%	-4
COc1ccc(NC(=O)Nc2ccc(F)cc2F)c(C)c1	20	-14%	-15%	10%	-4%	35*
COC(=O)CCCC1=CC2=C(c3ccccc3)C(=O)C(C)(OC(=O)C3CCCC3)C(=O)C2=CN1CCN1CCOCC1 (stereo not drawn)	-1	35µM*	?	-1%	-3%[11.5 µM]	-1
COc1ccc(OCC(=O)N2CCN(S(=O)(=O)c3ccc4c(c3)OCCO4)CC2)cc1	·	·	·	-2%	·	·
Cc1ccc(C2=NN=C(NC(=O)C(F)(F)F)SC2)cc1	111*	15%	1%	-18%	-7%	27*
Oc1ccc(-c2csc(Nc3ccccn3)n2)c(O)c1	131*	8%	2%	2%	2%	34*
Cc1nn(C)c(C)c1NC(=O)COc1ccc(Cl)cc1	·	6%	·	-7%	·	·
CCN(CC)c1ccc(NC(=O)C2CCN(S(=O)(=O)c3c(C)noc3/C=C/c3ccccc3F)CC2)c(C)c1	·	-5%	·	3%	·	·
NC(=O)c1ccc(NC(=O)COC(=O)/C=C/c2ccc(Br)o2)cc1	·	·	·	-17%	·	·
COc1ccc(N=Nc2ccc(N)nc2N)cc1	107*	-15%	-25%	-10%	-16%	70*
O=C1CC(N(O)c2ccccc2)C(=O)N1c1cc(Cl)cc(Cl)c1 (stereo not drawn)	38	?	-10%	16%	3%	14
CC(c1ccccc1)C1CC(=O)N(CC(=O)O)C1=O (stereo not drawn)	-11	4%	8%	1%	-1%	-1
COc1cc(C2Nc3cccc4cccc(c34)N2)ccc1O	-11	4µM*	?	-4%	-22%	0
CC(=O)c1ccc(NC(=O)Nc2cccc3ccccc23)cc1	12	1%	·	1%	1%	27*
CCOC(=O)c1cccc(NC(=O)CSc2nnc(C)n2CC2CCCO2)c1 (stereo not drawn)	-6	6%	·	3%	-10%	-4
CC(C)N1CCC(C)(C(=O)Nc2ccc(-n3cccc3)cc2)C1 (stereo not drawn)	·	·	·	4%	·	·
Nc1c(-c2cccs2)cnn1-c1nc(-c2ccc(Cl)cc2Cl)cs1	15	20%	-2%	-10%	-2%	-2
O=C(N/N=C(\c1ccccc1)c1ccccn1)c1ccccc1Cl	-4	-1%	20%	1%	-9%	1
Cc1c2cnn(-c3ccccc3)c(=O)c2c(C)n1CC(=O)NCc1ccccc1Br	·	1%	·	2%	·	·
CC(C)c1ccccc1NC(=O)Nc1ccc(F)cc1F	23	0%	0%	6%	1%	9.9*
Cc1ccc(C)c(NC(=O)c2nc(S(C)(=O)=O)ncc2N(Cc2ccc(C(C)(C)C)cc2)Cc2ccco2)c1	·	?	·	5%	·	·
CN1CCc2cc(O)cc3c2C1Cc1ccc(O)c(O)c1-3 (stereo not drawn)	·	·	14µM*	·	·	·
CC1CCCCC1NC(=S)NC(=O)c1cccs1 (stereo not drawn)	3	22µM*	-7%	-8%	1%	7
Cc1ccc(C(=O)/C=C/c2ccc3c(c2)OCO3)o1	52*	?	0%	-4%	?	49*
O=C(c1cnccn1)N1CCC2(CC1)CN(Cc1cc(C(F)(F)F)cc(C(F)(F)F)c1)C2	·	·	-3%	4%	·	·
O=C(Nc1ccc2[nH]c(=O)[nH]c2c1)c1ccc([N+](=O)[O-])o1	·	40µM*	·	-3%	·	·
Cc1ccc2[nH]c3c(=O)n(N)c(C)nc3c2c1	38	4%	-4%	-3%	-7%	17*
Cc1ccc(-c2nnn3c2nc(NCC(C)c2ccccc2)c2ccccc23)cc1 (stereo not drawn)	·	-17%	·	1%	·	·
Cc1cc(-c2onc3ccc(Cl)cc23)ccc1O	50*	40µM*	0%	-7%	-8%	27*

From PubChem BioAssay
